A selection: hits, their analogues and other compounds. The true share with any hit is near 19%.
TDP1 block – TDP1 (human) enzyme inhibition. Potency, µM (top dose mostly 130 µM), without a hit: at the highest dose activity change, negative = inhibition, hits mostly inhibitors. actives 0.28% (n = 350,000). AID 485290. Q9NUW8. recombinant TDP1, AlphaScreen DNA substrate cleavage; also: potency is read from the fitted curve at half-maximal effect; % is scaled to controls: 0 for no effect and ±100 for the full control effect; nearly all actives have a fitted effect of over 40% in size
Target sequence (Q9NUW8 whole entry, looked up): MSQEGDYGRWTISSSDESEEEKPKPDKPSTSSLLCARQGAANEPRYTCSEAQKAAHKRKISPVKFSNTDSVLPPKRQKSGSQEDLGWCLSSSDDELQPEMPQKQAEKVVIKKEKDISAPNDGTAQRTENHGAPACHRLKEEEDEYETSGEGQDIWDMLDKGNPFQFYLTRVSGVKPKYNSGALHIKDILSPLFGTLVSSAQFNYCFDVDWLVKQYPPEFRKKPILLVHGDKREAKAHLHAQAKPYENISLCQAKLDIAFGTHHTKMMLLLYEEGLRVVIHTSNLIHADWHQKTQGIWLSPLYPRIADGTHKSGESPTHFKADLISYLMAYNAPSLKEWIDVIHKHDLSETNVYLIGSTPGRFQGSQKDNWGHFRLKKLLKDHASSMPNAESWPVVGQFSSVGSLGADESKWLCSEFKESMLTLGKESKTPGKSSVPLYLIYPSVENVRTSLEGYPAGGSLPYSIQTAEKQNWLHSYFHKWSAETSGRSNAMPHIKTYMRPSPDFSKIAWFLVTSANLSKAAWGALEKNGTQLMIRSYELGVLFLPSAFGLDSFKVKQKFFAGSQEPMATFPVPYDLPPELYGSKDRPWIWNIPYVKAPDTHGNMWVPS
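AlphaScreen read-out: signal falls as enzyme removes the 3' tyrosine-FITC from a 5'-biotinylated DNA oligo (15 nM, 5 min, RT). Enzyme was E. coli-made recombinant Tdp1 at 1 nM, exposed to compound for 15 min beforehand; beads 10 ug/ml, 10 min.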
TGFb SMAD3 inh – TGF-b pathway inhibition. HepG2 CAGA-GFP TGF-b/SMAD3 reporter, GFP fluorescence, 18 h; TGF-beta stimulated, 500 pg/mL final. Potency, µM (doses to about 46.1 µM), inactives show at the highest dose activity, negative = inhibition, most hits filed as inhibitors. actives 1.2% (n = 410,000); also: potency is read from the fitted curve at half-maximal effect; % is scaled to controls: 0 for no effect and ±100 for the full control effect; nearly all actives have a fitted effect of over 65% in size
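HEPG2 CAGA-GFP, 1000 cells/well; 2 h settle, 37 C; cpd via pin tool; TGF-b 500 pg/mL final; 18 h, 37 C; GFP imaging ex488/em500-530; %Activity normalised to -TGF-b and +DMSO controls; CRC fit, curve class.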
DT40 TDP1 no CPT – qHTS for Inhibitors of human tyrosyl-DNA phosphodiesterase 1 (TDP1): qHTS in cells in absence of CPT | DT40 Tdp1-/- hTDP1 cells, no CPT, ATP luminescence, 48 h | Potency, µM (top dose mostly 46.2 µM), for inactives: at the top dose activity change, negative = growth inhibition, usual class: inhibitors | actives 15% (n = 420,000) | AID 686978, 2013; also: potency is read from the fitted curve at half-maximal effect; % is scaled to controls: 0 for no effect and ±100 for the full control effect; nearly all actives have a fitted effect of over 55% in size
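Readout: luminescence from CellTiter-Glo after 30 min in the dark at RT. Cells: DT40 Tdp1-/- with stable hTDP1, 400/well. Exposure: compounds alone, ≥48 hr, 37 °C.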
HepG2 viability – HepG2 cytotoxicity, counter-screen for TGF-b inhibitors; HepG2 CAGA-GFP viability, ATP luminescence, 18 h; Potency, µM (series often up to 46.1 µM), without a hit: top-dose activity change, negative = cytotoxicity, most hits filed as cytotoxic; actives 0.76% (n = 410,000); AID 588856; also: potency is read from the fitted curve at half-maximal effect
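HepG2 CAGA-GFP cells (1000/well, DMEM with 1% FBS) received compound, then TGF-beta at 500 pg/mL final, and were incubated 18 hours at 37 degrees C. Viability was read by CellTiter-Glo luminescence. Media-only wells were set as complete cell-killing and DMSO as no toxicity.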
IL-1B inflam inh – blocks inflammasome-driven IL-1 beta release | actives 4.7% (n = 360,000) | activity change, % at 57.5 µM | THP-1 LPS/ATP IL-1B secretion, AlphaLISA, 16 h; hits give low values | AID 743279; in the data active = activity change below about -50%; inconclusive = mostly about -30% to -49%; also: % is scaled to controls: 0 for no effect and ±100 for the full control effect
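THP-1 cells pretreated 1 hr with compounds (up to 57.5 uM final), then stimulated with LPS (250 ng/mL final) plus ATP (1.25 mM final); secreted IL-1B measured by AlphaLISA after 16 hr, decreased signal indicating inhibition.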
TDP1 cell CPT – DT40-hTDP1 cell growth loss with CPT; actives 12% (n = 420,000); chicken DT40 Tdp1-/-;hTDP1 cells + 20 nM CPT, ATP luminescence, 48 h; Potency, µM (highest dose often 46.2 µM), inactives show at the top dose activity change, negative = growth inhibition, hits mostly inhibitors; also: potency is read from the fitted curve at half-maximal effect; % is scaled to controls: 0 for no effect and ±100 for the full control effect; nearly all actives have a fitted effect of over 55% in size
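Chicken DT40 Tdp1-/- cells complemented with human TDP1, 400 cells/well, exposed to compounds plus 20 nM camptothecin for at least 48 h at 37 C; viability read as ATP content by CellTiter-Glo luminescence.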
* = called active by the depositor; [ ] = dose if it differs, or a comment. Unless noted, calls follow the shape of the dose curve; as a rule, active = well fitted curve in the direction sought with a large enough effect; inconclusive = small, poorly fitted or top-dose-only effect, or another doubt; inactive = no such curve, though single readings can be large; an effect the other way counts as inactive or inconclusive.

`Cc1cccc(NC(=O)c2nc[nH]c2C(=O)NC2CCN(C(=O)OC(C)(C)C)CC2)c1` gave TDP1 block -0.4%, TGFb SMAD3 inh -16.1%, DT40 TDP1 no CPT 8.1%, HepG2 viability -2.1%, IL-1B inflam inh 7.3 and TDP1 cell CPT 3.6%.
Cc1cccc(C)c1NC(=O)C(c1ccncc1)n1c(=O)c(-c2ccco2)nc2ccccc21 (centres undefined) was read as DT40 TDP1 no CPT inconclusive, IL-1B inflam inh -13.2 and TDP1 cell CPT -29.0%.
For COc1ccc(/C=C/C(=O)Nc2ccncc2)cc1OC the results were TDP1 block -5.6%, TGFb SMAD3 inh -3.0%, DT40 TDP1 no CPT -23.5%, HepG2 viability -19.6%, IL-1B inflam inh -21.8 and TDP1 cell CPT -19.5%.
Screening CCOc1ccccc1CNC(=O)CCc1c(C)nn(-c2ccc(N3CCCC3)nn2)c1C returned TDP1 block 7.1%, TGFb SMAD3 inh inconclusive, DT40 TDP1 no CPT 20.6µM*, HepG2 viability -28.7% and TDP1 cell CPT inconclusive.
Screening CCOc1ccc(C(=O)N2CCN(c3cccc(Cl)c3)CC2)cc1 returned TDP1 block 4.6%, TGFb SMAD3 inh inconclusive, DT40 TDP1 no CPT inconclusive, HepG2 viability -48.1%, IL-1B inflam inh -15.5 and TDP1 cell CPT -19.1%.
CCN1CCc2c(sc(NC(=O)c3ccc(S(=O)(=O)N4CCOCC4)cc3)c2C(=O)OC)C1 was read as TDP1 block 2.0%, TGFb SMAD3 inh -3.7%, DT40 TDP1 no CPT inconclusive, HepG2 viability -38.7%, IL-1B inflam inh -4.9 and TDP1 cell CPT 8.2µM*.
Screening COc1ccc(CCNC(=O)C(CC(C)C)N2Cc3ccccc3C2=O)c(OC)c1OC (centres undefined) returned TDP1 block -3.7%, TGFb SMAD3 inh 4.4%, DT40 TDP1 no CPT inconclusive, HepG2 viability -18.2% and TDP1 cell CPT inconclusive.
CC(C)(C)c1csc(NC(=O)Cc2ccc(S(=O)(=O)N3CCOCC3)s2)n1 was read as TDP1 block 4.6%, TGFb SMAD3 inh -26.1%, DT40 TDP1 no CPT 14.6µM*, HepG2 viability 2.0%, IL-1B inflam inh inconclusive and TDP1 cell CPT inconclusive.
For O=C(Nc1cccc(C(F)(F)F)c1)c1cccnc1NCCO the results were TGFb SMAD3 inh 12.8%, DT40 TDP1 no CPT 4.8%, HepG2 viability -3.9%, IL-1B inflam inh 30.9 and TDP1 cell CPT -7.1%.
For COc1ccc2c(CNCC(C)c3ccccc3)c(C(=O)O)n(Cc3ccc(F)cc3Cl)c2c1 (centres undefined) the results were TDP1 block 2.6%, TGFb SMAD3 inh 0.0%, DT40 TDP1 no CPT -11.5%, HepG2 viability -15.3% and TDP1 cell CPT -17.1%.
For Cn1c(CNc2ccc(Cl)cc2)nc2ccccc21 the results were TDP1 block 6.8%, TGFb SMAD3 inh -33.5%, DT40 TDP1 no CPT inconclusive, HepG2 viability -8.3%, IL-1B inflam inh 10.3 and TDP1 cell CPT 16.4µM*.
CC(=O)Nc1ccc(C=CC=Cc2cccc([N+](=O)[O-])c2)cc1 was read as TGFb SMAD3 inh inconclusive, DT40 TDP1 no CPT inconclusive, HepG2 viability 4.5%, IL-1B inflam inh -96.6* and TDP1 cell CPT 29.1µM*.
For COC(=O)C(NS(N)(=O)=O)C(C)C (centres undefined) the results were TDP1 block 1.5%, TGFb SMAD3 inh -20.6% and HepG2 viability -19.4%.
Cc1noc(C)c1C(=O)Nc1cccc2ncccc12 was read as TDP1 block 10.7%, TGFb SMAD3 inh 16.9%, DT40 TDP1 no CPT -21.2%, HepG2 viability -9.6%, IL-1B inflam inh 7.4 and TDP1 cell CPT 6.8%.
For CCOC(=O)c1c(-c2ccccc2)oc2ccc(O)c(CN3CCOCC3)c12 the results were TDP1 block 2.2%, TGFb SMAD3 inh -11.9%, DT40 TDP1 no CPT 23.1µM*, HepG2 viability -61.4%, IL-1B inflam inh 0.0 and TDP1 cell CPT 23.1µM*.
Screening COc1cccc(Cn2c(C)c(CNCc3cccc(C)c3)c(C(=O)O)c2C)c1 returned TDP1 block 7.6%, TGFb SMAD3 inh 3.8%, DT40 TDP1 no CPT inconclusive, HepG2 viability -12.5% and TDP1 cell CPT -25.8%.
CC(=O)c1ccc(N(CC(=O)NCCc2ccccc2)C(=O)c2csnn2)cc1 was read as TDP1 block 2.8%, TGFb SMAD3 inh 7.0%, DT40 TDP1 no CPT -26.7%, HepG2 viability 14.4%, IL-1B inflam inh 0.3 and TDP1 cell CPT 3.8%.
`CCOC(=O)CSC1=NC(=O)/C(=C\c2ccc(Cl)cc2)S1` gave TDP1 block 0.0%, TGFb SMAD3 inh 9.0%, DT40 TDP1 no CPT 7.31µM*, HepG2 viability -40.6%, IL-1B inflam inh inconclusive and TDP1 cell CPT 4.61µM*.
For C[C@@]12C(=O)N(Cc3ccco3)CC(=O)N1[C@H]1c3cc(Cl)ccc3OC[C@@H]1[C@@H]2c1ccccc1 the results were TDP1 block 5.4%, TGFb SMAD3 inh -16.6%, DT40 TDP1 no CPT inconclusive, HepG2 viability -11.5%, IL-1B inflam inh inconclusive and TDP1 cell CPT inconclusive.
S=C(NNc1ccnc2cc(Cl)ccc12)Nc1ccccc1Cl was read as TDP1 block 2.7%, TGFb SMAD3 inh inconclusive, DT40 TDP1 no CPT 2.59µM*, HepG2 viability -18.1%, IL-1B inflam inh -90.8* and TDP1 cell CPT 4.11µM*.
`COc1ccc(OC)c(C(=O)COC(=O)c2[nH]c(C)c(C(C)=O)c2C)c1` gave TDP1 block -0.5%, TGFb SMAD3 inh 39.2%, DT40 TDP1 no CPT inconclusive, HepG2 viability 0.0%, IL-1B inflam inh 25.5 and TDP1 cell CPT inconclusive.
`Cn1ccc2c(OCC(=O)Nc3ccc(OC(F)(F)F)cc3)cccc2c1=O` gave TDP1 block 2.6%, TGFb SMAD3 inh -18.4%, DT40 TDP1 no CPT 7.31µM*, HepG2 viability -34.6% and TDP1 cell CPT 11.6µM*.
For Cc1cccc(NC(=O)CN2CCN(CC(=O)NCc3ccc(Cl)cc3Cl)CC2)c1C the results were TDP1 block -0.3%, TGFb SMAD3 inh -0.7%, DT40 TDP1 no CPT inconclusive, HepG2 viability 7.0%, IL-1B inflam inh 2.0 and TDP1 cell CPT 23.1µM*.
Screening COCCn1c(SCC(=O)N2CCN(c3ccccc3)CC2)nc2c(c1=O)SC(C)C2 (centres undefined) returned TGFb SMAD3 inh 1.9%, DT40 TDP1 no CPT 18.4µM*, HepG2 viability 0.6%, IL-1B inflam inh 5.6 and TDP1 cell CPT 20.6µM*.

Source: PubChem (National Center for Advancing Translational Sciences (NCATS))
